Measured values published in PubChem BioAssay AID624246 (National Center for Advancing Translational Sciences (NCATS), 2012).
Out of some 370,000 compounds screened, about 100 (0.027%) were called active. What follows is part of a selection rich in actives, with near analogues and random picks from the rest. A number with no mark means an inactive call. Calls follow the shape of the dose curve; as a rule, active = well fitted inhibition curve with a large enough effect in the polarisation, with a control signal flat; inconclusive = small, poorly fitted or top-dose-only effect, or effect the other way, or a change in a side signal; inactive = no such curve, though single readings can be large or run the other way; the % refers to the polarisation.

target: Transcriptional regulator ERG (Homo sapiens) (UniProt P11308); assay: qHTS for Small Molecule Inhibitors of the ERG Ets/DNA interaction; conditions: fluorescence polarization, His-ERG Ets domain / labelled DNA; series mostly up to 76.9 µM; FP activity, negative = inhibition: at the top concentration; as to FP activity, negative = inhibition: % of control where 0% means no effect
From the text: The Ets family of proteins is a family of ~30 conserved transcription factors defined by the presence of an ~85 amino acid domain referred to as the Ets domain, which mediates sequence-specific DNA binding to a core DNA element GGAA/T.The Ets family member ERG has been linked to several neoplasms. […] More extensive studies of the effects of over-expression of ERG in prostate cells have recently been carried out and have shown that over-expression of ERG results in increased invasion. […] We will carry out a high throughout screen to identify inhibitors of the interaction between ERG and DNA using a fluorescence polarization (FP) assay with a His-tagged ERG Ets domain and fluorescently-labeled DNA probes to develop small molecule inhibitors of this interaction as probes to test this hypothesis and lay the groundwork for the development of targeted therapies against ERG. NIH Molecular Libraries Probe Production Network [MLPCN] NIH Chemical Genomics Center [NCGC] Grant: NS066464 PI Name: John Bushweller, University of Virgina
1.5 ul of protein solution (1 uM ERG domain in 300mM KCl, 50mM Tris-HCl, 1mM EDTA, 1mM DTT, pH 7.5); 20 nl Control plate and compound library plate; 1.5 ul mixture of 5 nM Fluorescein-DNA and 100nM Texas-615-DNA solution in same buffer as above solution; measure fluorescence polarization sequentially for fluorescein (Excitation = 480 nm, Emission = 535s, 535p nm) and Texas red (Excitation = 555 nm, Emission = 632s, 632p nm).
Potency is read from the fitted curve at half-maximal effect.

Chain of Transcriptional regulator ERG (Homo sapiens) (P11308 whole entry, looked up, the tested form may be a part): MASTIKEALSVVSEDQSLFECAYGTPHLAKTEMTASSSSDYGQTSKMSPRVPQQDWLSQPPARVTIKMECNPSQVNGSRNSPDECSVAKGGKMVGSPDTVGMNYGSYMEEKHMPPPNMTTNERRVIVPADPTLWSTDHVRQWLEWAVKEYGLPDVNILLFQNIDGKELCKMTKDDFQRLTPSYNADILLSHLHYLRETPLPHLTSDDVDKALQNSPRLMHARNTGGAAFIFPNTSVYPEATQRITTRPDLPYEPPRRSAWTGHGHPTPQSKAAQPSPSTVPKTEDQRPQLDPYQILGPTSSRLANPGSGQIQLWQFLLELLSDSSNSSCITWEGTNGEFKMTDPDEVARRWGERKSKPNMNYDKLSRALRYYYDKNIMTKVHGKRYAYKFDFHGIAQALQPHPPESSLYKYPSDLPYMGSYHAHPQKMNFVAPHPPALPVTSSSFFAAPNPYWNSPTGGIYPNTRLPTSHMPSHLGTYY

Row | Compound | FP activity, negative = inhibition [%] | Potency
1 | CCc1ccccc1N(C)C(=O)C1CCCN(c2ncnc3onc(-c4ccc(F)cc4)c23)C1 (configuration not stated) | -3.47 | –
2 | COc1ccc(-c2nc(CS(=O)CC(=O)NCc3ccccn3)c(C)o2)cc1 (configuration not stated) | – | 35.5 µM (active)
3 | CCCn1c2ccccc2c2cnn(CC(=O)N(C)c3ccccc3CC)c(=O)c21 | -8.81 | –
4 | CCc1nn(CC(=O)Nc2cccc(C)c2C)c(=O)c2cc3sccc3n12 | 13.6 | –
5 | CCOC(=O)c1ccc(CN(Cc2ccccc2)S(=O)(=O)c2ccc(Cl)cc2)cc1 | 0.277 | –
6 | O=C(Cn1c(=O)n(-c2ccc(F)cc2)c(=O)c2sccc21)Nc1cccc(C(F)(F)F)c1 | -2.35 | –
7 | COc1cccc2c1C(=O)c1c(O)c3c(c(O)c1C2=O)CC(O)(C(C)=NNC(=O)c1ccc(Cl)c(Cl)c1)CC3OC1CC(N)C(O)C(C)O1 (configuration not stated) | – | 2.51 µM (active)
8 | COc1cccc(Cn2c(CNS(=O)(=O)c3ccc(Cl)s3)nc3cccnc32)c1 | -3.77 | –
9 | CCOC(=O)c1sc(NC(=O)/C=C/c2ccc(C(C)C)cc2)c(C(=O)OCC)c1C | -7.51 | –
10 | CCC1=Nc2cc(C(=O)NCCCOC(C)C)ccc2Sc2ccc(C)cc21 | -0.0425 | –
11 | Cc1ccc(C)c(Oc2c(C(F)(F)F)oc3c(CN4CCN(C)CC4)c(O)ccc3c2=O)c1 | 1.61 | –
12 | Cc1ccc(Cn2c(CNC(=O)Cc3cccc(C)c3)nc3cccnc32)cc1 | -4.25 | –
13 | O=C(CN1CCN(Cc2ccc(Cl)cc2)C1=O)NCc1ccc(F)cc1 | 5.89 | –
14 | O=C1N(Cc2ccccc2)c2ccc(Cl)cc2C1(O)c1c[nH]c2ccccc12 (configuration not stated) | 0.882 | –
15 | COc1ccc(CNC(=O)CC2Oc3ccc(C)cc3NC2=O)cc1 (configuration not stated) | 1.76 | –
16 | O=C(/C=C/c1cn(CC(O)CN2CCc3ccccc32)c2ccccc12)c1ccc(Br)cc1 (configuration not stated) | -7.5 | –
17 | CCCCNC(=O)CSc1nc2cc3c(cc2c(=O)n1CCCCCC(=O)NCc1ccc2c(c1)OCO2)OCO3 | -12.3 | –
18 | CC(=O)Nc1ccc(NC(=O)c2cc3sccc3n2Cc2ccc(F)cc2)cc1 | 2.87 | –
19 | CCOc1cc(C2c3c(-c4ccc(Br)cc4)n[nH]c3C(=O)N2c2ccc(Cl)cc2)ccc1O (configuration not stated) | 12 | –
20 | CCC(=O)N1CCc2cc(S(=O)(=O)NCCC(=O)Nc3cccc(C)c3C)ccc21 | -8.47 | –
21 | COc1ncnc2c1N=C1CC(C)(C)CC(N)=C1S2 | – | 35.5 µM (active)
22 | CCS(=O)(=O)N1CCC(n2c(C)nc3cccnc32)CC1 | -0.342 | –
23 | Cc1ccc(C(=O)NCCSc2c(C)[nH]c3ccccc23)cc1C | -6.47 | –
24 | COc1ccc(OC)c(CNC(=O)Cn2nc(C)c3c(C)n(-c4ccccc4)nc3c2=O)c1 | 3.15 | –

Row | Compound | FP activity, negative = inhibition [%] | Potency
25 | CCOC(=O)c1c(NC(=O)/C=C/c2ccc(OC)cc2)sc2c1CCC(C)C2 (configuration not stated) | 2.55 | –
26 | Cc1cccc(NC(c2cccc(F)c2)c2ccc3ccc(C)nc3c2O)n1 (configuration not stated) | -6.48 | –
27 | CN(C(=O)c1ccc2c(c1)N(Cc1cccc(Cl)c1)C(=O)c1ccccc1S2=O)C1CCCCC1 (configuration not stated) | -4.59 | –
28 | Cc1oc(-c2ccccc2F)nc1CN1CCC(C(=O)NCCc2ccc(Cl)cc2)CC1 | -1.13 | –
29 | Cc1ccc(-n2ncc3c(NCCCn4ccnc4)ncnc32)cc1Cl | -1.49 | –
30 | COC(=O)c1ccc(NC(=O)c2cnn(-c3ccc(Cl)cc3)c2C2CCN(C(=O)OC(C)(C)C)CC2)cc1 | 2.85 | –
31 | COc1ccc(-c2nc(CS(=O)CC(=O)NCc3cccnc3)c(C)o2)cc1OC (configuration not stated) | 2.92 | –
32 | CCOC(=O)c1cc2c(=O)n3ccccc3nc2n(CCCOC)c1=NC(=O)C(C)(C)Oc1ccc(Cl)cc1 | -23.1 | –
33 | CC(=O)c1nn(-c2ccc(OC(F)(F)F)cc2)nc1Nc1ccccc1 | -1.16 | –
34 | Cc1ccc(C(=O)N2CCc3cc(CNC(=O)c4ccc(Br)cc4)ccc32)cc1 | 0.293 | –
35 | Cc1nnc(NC(=O)CSc2nc3c([nH]c4ccccc43)c(=O)n2-c2cccc(Cl)c2)s1 | -4.44 | –
36 | O=C1CN(C(=O)Nc2ccccc2C(F)(F)F)C(c2ccccc2)c2c(sc3c2CCCC3)N1 (configuration not stated) | 6.74 | –
37 | CC(C)c1ccc(NC(=O)CN(C)S(=O)(=O)c2ccc3c(c2)c(=O)n(C)c(=O)n3C)cc1 | 2.26 | –
38 | CC(=O)Nc1ccc(NC(=O)CSc2nnc3c4cc(Br)ccc4n(C)c3n2)cc1 | 0.14 | –
39 | CCc1nc(-c2cc(S(=O)(=O)N3CCN(c4ccc(OC)cc4)CC3)ccc2OC)no1 | -3.39 | –
40 | O=C(CSc1nc(Nc2ccc(F)c(F)c2)c2ccccc2n1)c1ccc(Cl)cc1 | 3.88 | –
41 | Cc1sc(C2C(C#N)=C(N)N(c3cccc(Cl)c3)C3=C2C(=O)CCC3)cc1CN1CCOCC1 (configuration not stated) | -0.155 | –
42 | Cc1ccc(OCCSc2nc(C)c(Cc3ccccc3)c(=O)[nH]2)cc1 | 1.16 | –
43 | CSc1nc(Nc2ccc(F)cc2)cc(-c2ccccc2)n1 | 2.27 | –
44 | Cc1nnc(N2CCC(C(=O)Nc3ccc(F)cc3)CC2)c2nn(-c3ccc(Cl)cc3)c(C)c12 | 4.61 | –
45 | CCCn1c(NCc2ccccc2F)nc2ccccc21 | -2.58 | –
46 | O=C(CSc1oc(-c2ccco2)nc1S(=O)(=O)c1ccc(Cl)cc1)c1ccccc1 | 5.44 | –
47 | Cc1nn2c(=O)cc(COC(=O)c3cccc(NC(=O)COc4ccccc4Cl)c3)nc2s1 | 8.49 | –
